TRHR enhancer: allosterically enhances the human TRH receptor | hit rate 0.66% among 360,000 | enhancement, % at 2 µM | P34981 | TRHR cells, fluo-8 calcium fluorescence, EC20 TRH enhancement | AID 493056; in the data active = enhancement above about 30%
Target sequence (P34981 whole entry, looked up): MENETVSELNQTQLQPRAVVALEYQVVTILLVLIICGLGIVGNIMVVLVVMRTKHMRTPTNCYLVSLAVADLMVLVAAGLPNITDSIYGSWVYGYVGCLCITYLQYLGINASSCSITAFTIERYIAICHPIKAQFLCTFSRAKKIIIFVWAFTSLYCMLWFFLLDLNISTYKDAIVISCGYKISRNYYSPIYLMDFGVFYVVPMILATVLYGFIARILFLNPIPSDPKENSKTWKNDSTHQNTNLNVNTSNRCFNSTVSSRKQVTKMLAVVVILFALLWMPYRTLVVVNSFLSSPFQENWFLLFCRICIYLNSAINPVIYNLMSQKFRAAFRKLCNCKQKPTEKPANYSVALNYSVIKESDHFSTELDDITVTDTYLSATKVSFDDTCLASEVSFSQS
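TRHR-expressing cells loaded with fluo-8 calcium dye were read kinetically (ex 480/em 530) during compound addition, then stimulated with an EC20 of TRH (10 nM final). Enhancement of the Gq-mediated intracellular calcium response was scored.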
TRHR ag: agonists of human TRH receptor; activation, % at 2 µM; TRHR cells, calcium flux fluo-8, FDSS agonist mode; P34981; hit rate 0.18% among 360,000; AID 493084
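Steps: seed TRHR cells overnight; add fluo-8 no-wash Ca dye, RT 30 min–1.5 h; record 10 s baseline; pin-transfer compounds; monitor fluorescence 1 cycle/s for the agonist window. Calcium increases flag candidate agonists.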
D1 antagonist: blocks dopamine activation of the human D1 receptor; P21728; HEK293 TREx D1 cells, calcium flux, dopamine EC80; stronger effect = lower value; activity change, negative = inhibition, % at 10 µM; hit rate 3.2% among 360,000; AID 504652; in the data active = activity change below about -30%
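Using tetracycline-induced force-coupled D1 Hek293 cells and a calcium dye, signals were followed for 180 s after compound, then for 180 s after EC80 dopamine, to detect inhibitors.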
D1 agonist: human D1 receptor agonism. HEK293 T-REx D1 cells, calcium flux, agonist mode. activation, % at 2 µM. hit rate 1% among 360,000. AID 504660
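Tetracycline-induced HEK293 TREx D1 cells, force-coupled to calcium signalling, were dye-loaded with a no-wash calcium kit. Compound was pin-added after a 10 s baseline. Fluorescence was read kinetically at 1 cycle/s for 180 s, with calcium rises flagged as agonism.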
D1 potentiator: human D1 dopamine receptor positive modulation. HEK293 TREx D1 cells, calcium flux, dopamine EC20 potentiation. potentiation, % at 10 µM. hit rate 0.036% among 360,000. AID 504651; in the data active = potentiation above about 30%
Numbers stand for hits; 0 = inactive; - = not tested or not shown. An excerpt weighted towards active compounds, which were near 4.7% of everything screened. Cut-off read from the data, not from the text of the source, unless noted: active = activation above about 30%; inactive = the rest.

SMILES	TRHR enhancer	TRHR ag	D1 antagonist	D1 agonist	D1 potentiator
C/C(=N\Nc1ncc(Cl)cc1Cl)c1ccccn1	0	0	-40.5	0	0
CCOc1ccccc1NC(=O)C(CC)n1c(C(=O)OC)cc2occc21 (stereo not drawn)	0	0	0	0	0
COc1ccc(-c2noc(CN(C(=O)c3cccs3)C(C)C)n2)cc1	0	0	0	37	0
O=C(N1CCOCC1)C12CC3CC(C1)CC(C(=O)N1CCOCC1)(C3)C2	0	0	0	0	0
C[C@@H]1C(=O)O[C@@H]2CC34[C@H]5C[C@@H](C(C)(C)C)C36[C@H](OC(=O)[C@@H]6O)OC4(C(=O)O5)[C@@]12O (stereo partly drawn)	0	0	-38	0	0
COc1cccc(CNC(=O)C2CCCCN2S(=O)(=O)c2ccc(F)cc2)c1 (stereo not drawn)	0	0	0	0	0
COC(=O)c1sccc1S(=O)(=O)N1CCCC(N(C)CCc2ccccn2)C1 (stereo not drawn)	0	0	-35	0	0
C=C[C@@H]1c2ccccc2N(S(=O)(=O)c2ccc(C)cc2)[C@H](c2ccc(C(F)(F)F)cc2)C1(C#N)C#N	0	0	-31.6	0	0
CCN(CC)c1ccc([N+](=O)[O-])cc1/C=N/NC(=O)CC#N	0	0	0	0	0
O=C(CC1SC(=O)N(c2ccccc2)C1=O)Nc1ccccc1 (stereo not drawn)	0	0	0	0	0
Cc1cc(C)cc(N2C(=O)CC(n3nc(C)cc3C)C2=O)c1 (stereo not drawn)	0	0	-42.7	0	0
COc1ccc(OC)c(NS(=O)(=O)c2ccc(Br)s2)c1	0	0	0	0	0
COc1ccc(-c2noc(N3CCC(C(=O)NCc4ccc(F)cc4)CC3)n2)cc1	0	0	-36.2	0	0
O=C(NCCc1ccc(F)cc1)Nc1ccc([N+](=O)[O-])cc1	0	0	-49	0	0
Cc1cccc(Cc2c(C)nc3nc(SCc4ccccc4C)nn3c2C)c1	0	0	0	0	0
Cc1cccc(NC(=O)C(NS(=O)(=O)c2ccc3c(c2)oc(=O)n3C)C(C)C)c1 (stereo not drawn)	0	0	0	0	0
O=C(O)c1ccc(NC(=S)NC(=O)c2cncc(Br)c2)cc1	34.0	0	0	0	0
CCOC(=O)C(NC(=O)CC(C)C)(Nc1sc(C)c(CC)c1C#N)C(F)(F)F (stereo not drawn)	0	0	-83	0	0
CN(C)c1ccc(CNC(=O)c2cc3cc(S(=O)(=O)N4CCCCC4)ccc3n2C)cc1	0	0	0	0	0
Cc1ccc(OCCCC(=O)N2CCN(S(=O)(=O)c3cccc(F)c3)CC2)cc1	0	0	-33	0	0
Cc1cc(NC(=O)c2ccccc2Cl)n(C(C)(C)C)n1	0	0	0	0	0
CC(C)CC(=O)NC1(C(F)(F)F)C(=O)Nc2c1c(=O)[nH]c(=O)n2-c1ccccc1 (stereo not drawn)	0	0	0	0	0
CCc1ccc(C(=O)C(C)OC(=O)Cc2n[nH]c(=O)c3ccccc23)cc1 (stereo not drawn)	0	0	0	0	30.6
Cc1ccc(C)c(N2CCN(C(=O)Cn3cnc4nc5c(cc4c3=O)CCCC5)CC2)c1	0	0	0	0	0
CC1CCN(c2nc(-c3cccnc3)nc3scc(-c4ccccc4)c23)CC1	40.6	0	0	0	0
SMILES	TRHR enhancer	TRHR ag	D1 antagonist	D1 agonist	D1 potentiator
COC1=C/C(=C/c2c(N)n3nc(CC(=O)N4CCCC4)sc3nc2=O)C=CC1=O	0	0	0	0	0
COc1ccc(-c2csc(Nc3ccccc3)[n+]2Cc2ccccc2)cc1	0	0	0	0	0
CN1C(=O)Cc2cc(S(=O)(=O)NCc3c(F)cccc3Cl)ccc21	0	0	0	0	0
O=C(O)c1ccc2c(c1)C(=O)N(N1C(=O)c3ccccc3C1=O)C2=O	31	0	0	0	0
CCN(CC)Cc1c(O)ccc2c(-c3ccccc3)cc(=O)oc12	0	0	-31.1	0	0
Cc1c(C#N)c(=O)c(-[n+]2ccccc2)c([S-])n1-c1ccc(Cl)cc1	33	0	0	0	0
COc1ccc(Cl)cc1NC(=O)c1cc2ccc3ccc(C)[nH]c3c2n1	0	0	0	0	0
Cc1cc(C)nc(NC(=NCCc2c[nH]c3ccccc23)NC(=O)C(C)(C)C)n1	0	0	-55	0	0
Cc1cc2c(s1)c1cnn(Cc3ccc(F)c(F)c3)c(=O)c1n2C	0	0	0	0	0
CCOc1cc(CNCCCN2CCOCC2)cc(Br)c1OCc1ccccc1Cl	0	0	0	67	0
CCN(CC)c1ccc(NC(=O)c2cc(S(=O)(=O)N3CCc4ccccc43)cn2C)c(C)c1	0	0	-33.5	0	0
O=C1CN(C(=O)c2ccc(S(=O)(=O)N3CCCCC3)cc2)C(c2ccc(F)cc2)c2cc(F)ccc2N1 (stereo not drawn)	0	0	0	0	0
CC(C)OP(=O)(c1ccc(N(C)C)cc1)C(Nc1ccccc1)c1ccccc1 (stereo not drawn)	0	0	-39.9	0	0
